Unmarked numbers belong to inactive results. The rule behind the calls is not given here.

In the test the target is L-lactate dehydrogenase (Plasmodium falciparum (isolate CDC / Honduras)) (UniProt Q27743). Nature of the test: PfLDH activity inhibition – cell lysate, 3D7 strain, counter-screen for P. falciparum growth inhibition project (AID 2304).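 Note: 0% = vehicle and 100% = reference inhibitor.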 The conditions noted are these: P. falciparum 3D7 crude extract, LDH APAD/NBT absorbance; at 2 µM; hits give high values.
Chain of L-lactate dehydrogenase (Plasmodium falciparum (isolate CDC / Honduras)) (Q27743 whole entry, looked up): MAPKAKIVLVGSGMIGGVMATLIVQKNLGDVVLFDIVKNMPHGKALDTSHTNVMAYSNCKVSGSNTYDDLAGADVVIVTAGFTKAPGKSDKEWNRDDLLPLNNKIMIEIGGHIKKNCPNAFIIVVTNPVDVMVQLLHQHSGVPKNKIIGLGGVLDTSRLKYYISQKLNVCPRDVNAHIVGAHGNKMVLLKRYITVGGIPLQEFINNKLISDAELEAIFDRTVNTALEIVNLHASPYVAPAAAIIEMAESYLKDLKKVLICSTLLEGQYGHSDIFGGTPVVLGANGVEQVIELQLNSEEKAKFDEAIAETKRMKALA
Turning to `CCCCCCOc1ccccc1C(=O)NCCOc1ccc(Cl)cc1`, the inhibition was 4%. Regarding `CCOc1ccc(C(Cc2ccccc2)NC(=O)c2cccnc2)cc1OCC` (configuration not stated), the inhibition is 5%. For `c1ccc2[nH]c(-c3ccc(-c4ccc(CNC5CC5)cc4)s3)nc2c1`, the inhibition is -7%. The figure for `Cn1nc(-c2ccccc2F)c2cc(C(=O)Nc3cccnc3)sc21` is 3%; for `COc1c(Br)cc(Br)cc1-c1ccc(CN2C3CCCC2CCC3)[nH]1` it is 3%. In the case of `CC(=O)Nc1cccc(C(=O)Nc2cccc(-c3ccc(-c4nc5ccc(F)cc5[nH]4)s3)c2)c1`, the inhibition was -1%. `O=C(/C=C/c1ccc(F)cc1)NC1CCC(CCN2CCCN(c3ccc(C(F)(F)F)cn3)CC2)CC1` (configuration not stated): the inhibition is -1%. Consider `CN(C)C(C)(C)CN(Cc1ccc(-c2ccc(C(F)(F)F)cc2)cc1)C(=O)Cn1c(CCc2cccc(F)c2F)nc(=O)c2ccccc21`, for which the inhibition is -3%.

As for `Cc1ccc(-c2nc(NC(=O)Nc3ccc(C(F)(F)F)cc3)sc2C)cc1Cl`, the inhibition is -5%. The figure for `CN1CCC(NCc2cccc(-c3ccc(S(=O)(=O)NCCN4CCCC4)s3)c2)CC1` is -5%; for `O=c1cc(NCCCNCc2cc(Cl)cc(Cl)c2OCc2ccc(Cl)cc2)[nH]c2ccccc12` it is 3%; for `CC1CCCN(c2ccc(NC(=O)c3cccs3)cc2[N+](=O)[O-])C1` (configuration not stated) it is -2%. Then `CC(C)CCCC(C)(C)NC[C@@H](O)[C@H](Cc1ccccc1)NC(=O)c1cc(NC(C)C)cc(N2CCCCS2(=O)=O)c1`, with -1%. With `C=CCc1cccc(C)c1OCCCON1C(N)=NC(N)=NC1(C)C`, the inhibition is -8%. In the case of `CC(C)CC(=O)N(Cc1ccc(-c2ccc(CNC3Cc4ccccc4C3)cc2)cc1)C1CCNCC1`, the inhibition was -5%. The figure for `Oc1ccccc1CN[C@@H]1CCCC[C@H]1NCc1ccccc1O` is 2%; for `C=CCN1C(=O)CN(S(=O)(=O)c2ccc(-n3nc(C)cc3C)cc2)C1=S` it is 1%; for `O=C(/C=C/c1ccc(Cl)c(Cl)c1)NCCCCCCN1CCCN(C(=O)Nc2cccc(Cl)c2)CC1` it is 0%.

For the compound `O=C(NC1CC1)c1ccc(N2CCCCN2CCc2ccccc2)c(C(F)(F)F)c1`, the inhibition is -4%. For `CC(C)(C)c1ccc(OCCCON2C(N)=NC(N)=NC2(C)C)c(C(C)(C)C)c1`, the inhibition was 2%.

As for `COc1ccc(-c2ccc(NC(=O)c3cccc(Cl)c3)cc2)cc1CN1CCC(O)CC1`, the inhibition was -5%.

For the compound `CCN1CCN(c2cc(C)c3cc(NC(=O)c4cc(OC)cc(OC)c4)ccc3n2)CC1`, the inhibition was 4%. As to `CSc1ccc2nccc(Nc3ccc(Oc4ccccc4)cc3)c2c1`, the inhibition was -7%. As for `Cc1cccc2[nH]c(-c3cccc(-c4cccc(CN5CCCC5CN)c4)c3)nc12` (configuration not stated), the inhibition is 6%. As for `COc1ccc(C(C(=O)NC2CCN(C[C@H](O)c3ccnc4ccc(OC)cc34)CC2)N2CCN(c3ccc(F)cc3)CC2)cc1` (some centres not stated), the inhibition was -6%. For the compound `CCCc1cn2c3c(cc(C(=O)N[C@@H](Cc4ccccc4)[C@H](O)CNC4CCOCC4)cc13)N(C)S(=O)(=O)CC2`, the inhibition is 3%. Consider `CCCNCc1ccc(-c2ccc(CN(Cc3cnc(C)cn3)C(=O)/C=C/c3ccccc3C)cc2)nc1`, for which the inhibition was 5%. `Cn1cc(C2CCN(CCCCNC(=O)c3ccc(C(=O)Nc4ccc(C#N)cc4)cc3)CC2)c2ccccc21`: the inhibition was -4%. For `CCOc1ccnc(=O)[nH]1`, the inhibition was 5%. The figure for `COc1nc2c(CCN3CCC(NCc4ccc5c(c4)NCCO5)CC3)c(Cl)cnc2cc1F` is 1%; for `O=C(/C=C/c1ccc(Cl)cc1)NCCCCCN1CCC(C(=O)Nc2cccc(Cl)c2)CC1` it is -8%. Consider `Cc1nnc2c(NC(=O)NC3CCCC3)cc3ccc(-c4cccc(CN(C)C)c4)cc3n12`, for which the inhibition is 3%. Then `CC(C)(C)c1ccc(NC(=O)c2ccc(CN3CCCN(CC4CCCCC4)CC3)cc2)cc1`, with -1%; and `O=C(Nc1cccc(-c2cccc(-c3nc4ccc(F)cc4[nH]3)c2)c1)c1ccncc1`, with -3%; and `CC(=O)c1c(Nc2c(C)cc(C)cc2C)oc(C)cc1=O`, with 7%.

`O=C(NCCCCN1CCC(c2ccc(C(F)(F)F)cc2C(F)(F)F)CC1)c1ccc(NC(=O)c2ccc(Cl)cc2)cc1`: the inhibition is 7%. Turning to `O=C(N[C@@H](CC1CCCCC1)C(=O)NC1CCCc2ccccc21)c1ccc(O)c(-c2cccc(C(F)(F)F)c2)c1` (some centres not stated), the inhibition was 5%.

The values are drawn from PubChem BioAssay.
